Test results: the supplement of paper PMC6607015
Structures can show the parent of a compound that is named as a salt.

tested on: HeLa MZ; experiment: whole-cell filipin (free cholesterol) integrated intensity, Z-score; higher = more cholesterol staining; conditions: compound concentration in added solution (µM; 5 µl added to 20 µl cells): 10; 18 h
Procedure, shortened: (§1)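 HeLa MZ or A431 cells (3,500/well in 20 µl) were seeded onto 5 µl of 10 µM compound solution in duplicate 384-well imaging plates, incubated 18 h, then fixed in 4% PFA. Cells were stained with 6C4 anti-LBPA antibody, filipin, propidium iodide and CellTracker green, and four 20× images were taken per well. MetaXpress segmentation gave per-cell integrated LBPA or filipin intensity, either whole-cell or within LBPA endosomes. Values are Z-scores normalised in AcuityXpress.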

SMILES	whole-cell filipin (z-score)
C[C@@H]1NC(=O)NC1=O [Methylhydantoin-5-(L)]	-0.142
C[C@@](Cc1ccc(O)c(O)c1)(NN)C(=O)O [Carbidopa]	-0.705
CCN(CC)C(=S)SSC(=S)N(CC)CC [Disulfiram]	0.0194
C[C@]12C[C@H](O)[C@H]3[C@@H](CCC4=CC(=O)CC[C@@]43C)[C@@H]1CC[C@@H]2C(=O)CO [Corticosterone]	-0.633
Cc1scc2c1N(C(=O)CN1CCN(C)CC1)c1ccccc1NC2=O [Telenzepine dihydrochloride]	-0.897
Cc1nnc(SCC2=C(C(=O)O)N3C(=O)[C@@H](NC(=O)Cn4cnnn4)[C@H]3SC2)s1 [Cefazolin sodium salt]	-0.218
COc1nc(C)nc(Cl)c1NC1=NCCN1 [Moxonidine]	-0.203
Nc1ccc(S(=O)(=O)c2ccc(N)cc2)cc1 [Dapsone]	-0.817
CCCCOc1ccc(OCCCN2CCOCC2)cc1 [Pramoxine hydrochloride]	2.25
CC(C)n1c(/C=C/C(O)CC(O)CC(=O)O)c(-c2ccc(F)cc2)c2ccccc21 (stereo not given) [Fluvastatin sodium salt]	-0.754
COc1cc(NS(=O)(=O)c2ccc(N)cc2)ncn1 [Sulfamonomethoxine]	0.0403
CN1C(C(=O)Nc2ccccn2)=C(O)c2sccc2S1(=O)=O [Tenoxicam]	-0.0776
CCOC1O[C@H]([C@@H](COCc2ccccc2)OCc2ccccc2)[C@H](OCc2ccccc2)[C@H]1O (stereo not given in full) [Tribenoside]	1.71
CN[C@H]1CC[C@@H](c2ccc(Cl)c(Cl)c2)c2ccccc21 [Sertraline]	0.938
COc1ccc(C(=O)c2ccccc2O)c(O)c1 [Dioxybenzone]	0.232
CN(C)[C@@H]1C(O)=C(C(N)=O)C(=O)[C@@]2(O)C(O)=C3C(=O)c4c(O)cccc4[C@@](C)(O)[C@H]3[C@H](O)[C@@H]12 [Oxytetracycline dihydrate]	-0.703
CCCCOc1ccc(C(=O)CCN2CCCCC2)cc1 [Dyclonine hydrochloride]	-0.794
C1CCC(C(CC2CCCCN2)C2CCCCC2)CC1 (stereo not given) [Perhexiline maleate]	0.438
CCC(Cc1c(I)cc(I)c(N)c1I)C(=O)O (stereo not given) [Iopanoic acid]	-0.587
CN(C)CCOC(=O)C(c1ccccc1)C1(O)CCCC1 (stereo not given) [Cyclopentolate hydrochloride]	-0.332
COc1ccccc1OCC(O)COC(N)=O (stereo not given) [Methocarbamol]	-0.777
O=C(O)c1cc(-c2ccc(F)cc2F)ccc1O [Diflunisal]	-0.25
CC(C)(C)CC(C)(C)c1ccc(OCCOCC[N+](C)(C)Cc2ccccc2)cc1 [Benzethonium chloride]	-0.53
CN(N=O)C(=O)N[C@@H](C=O)[C@@H](O)[C@H](O)[C@H](O)CO [Streptozotocin]	-0.525
Fc1ccc([C@@H]2CCNC[C@H]2COc2ccc3c(c2)OCO3)cc1 [Paroxetine Hydrochloride]	-0.28
C=C(NC(=O)C(=C)NC(=O)c1csc(C2=N[C@@H]3c4csc(n4)[C@H]4NC(=O)c5csc(n5)[C@H]([C@](C)(O)[C@@H](C)O)NC(=O)[C@H]5CSC(=N5)/C(=C/C)NC(=O)[C@H]([C@@H](C)O)NC(=O)c5csc(n5)[C@]3(CC2)NC(=O)[C@H](C)NC(=O)C(=C)NC(=O)[C@H](C)NC(=O)[C@H]([C@@H](C)CC)N[C@@H]2C=Cc3c([C@H](C)O)cc(nc3[C@H]2O)C(=O)O[C@@H]4C)n1)C(N)=O [Thiostrepton]	-0.786
CC(NCCC(c1ccccc1)c1ccccc1)c1ccccc1 (stereo not given) [Fendiline hydrochloride]	0.948
Cc1cc(-c2ccccc2)nnc1NCCN1CCOCC1 [Minaprine dihydrochloride]	-0.799
O=C1NCCN1CCN1CCC(c2cn(-c3ccc(F)cc3)c3ccc(Cl)cc23)CC1 [Sertindole]	-0.48

tested on: A431; experiment: filipin (cholesterol) integrated intensity within LBPA endosomes, Z-score; higher = more cholesterol in LBPA endosomes; conditions: compound concentration in added solution (µM; 5 µl added to 20 µl cells): 10; 18 h
Procedure, shortened: as §1

SMILES	filipin (z-score)
C[C@@H]1NC(=O)NC1=O [Methylhydantoin-5-(L)]	-0.411
C[C@@](Cc1ccc(O)c(O)c1)(NN)C(=O)O [Carbidopa]	-0.551
C[C@]12C[C@H](O)[C@H]3[C@@H](CCC4=CC(=O)CC[C@@]43C)[C@@H]1CC[C@@H]2C(=O)CO [Corticosterone]	-0.326
Cc1scc2c1N(C(=O)CN1CCN(C)CC1)c1ccccc1NC2=O [Telenzepine dihydrochloride]	-0.595
Cc1nnc(SCC2=C(C(=O)O)N3C(=O)[C@@H](NC(=O)Cn4cnnn4)[C@H]3SC2)s1 [Cefazolin sodium salt]	-0.384
COc1nc(C)nc(Cl)c1NC1=NCCN1 [Moxonidine]	-0.176
Nc1ccc(S(=O)(=O)c2ccc(N)cc2)cc1 [Dapsone]	-0.55
CCCCOc1ccc(OCCCN2CCOCC2)cc1 [Pramoxine hydrochloride]	-0.151
CN(Cc1cnc2nc(N)nc(N)c2n1)c1ccc(C(=O)N[C@@H](CCC(=O)O)C(=O)O)cc1 [Methotrexate]	-0.754
COc1cc(NS(=O)(=O)c2ccc(N)cc2)ncn1 [Sulfamonomethoxine]	-0.378
CN1C(C(=O)Nc2ccccn2)=C(O)c2sccc2S1(=O)=O [Tenoxicam]	-0.522
COC(=O)Nc1nc2cc(C(=O)c3ccc(F)cc3)ccc2[nH]1 [Flubendazol]	-0.305
CCOC1O[C@H]([C@@H](COCc2ccccc2)OCc2ccccc2)[C@H](OCc2ccccc2)[C@H]1O (stereo not given in full) [Tribenoside]	0.264
COc1cc([C@@H]2c3cc4c(cc3[C@@H](O[C@@H]3O[C@@H]5CO[C@@H](C)O[C@H]5[C@H](O)[C@H]3O)[C@H]3COC(=O)[C@H]23)OCO4)cc(OC)c1O [Etoposide]	-0.718
COc1ccc(C(=O)c2ccccc2O)c(O)c1 [Dioxybenzone]	-0.379
CN(C)[C@@H]1C(O)=C(C(N)=O)C(=O)[C@@]2(O)C(O)=C3C(=O)c4c(O)cccc4[C@@](C)(O)[C@H]3[C@H](O)[C@@H]12 [Oxytetracycline dihydrate]	-0.537

SMILES	filipin (z-score)
O=C(CCCCCCC(=O)Nc1ccccc1)NO [Vorinostat]	-0.414
COC(=O)Nc1nc2cc([S+]([O-])c3ccccc3)ccc2[nH]1 (stereo not given) [Oxfendazol]	-0.364
CN1C(C)(C)CCCC1(C)C [Pempidine tartrate]	-0.313
CCCCOc1ccc(C(=O)CCN2CCCCC2)cc1 [Dyclonine hydrochloride]	0.482
CCC(Cc1c(I)cc(I)c(N)c1I)C(=O)O (stereo not given) [Iopanoic acid]	-0.484
CN(C)CCOC(=O)C(c1ccccc1)C1(O)CCCC1 (stereo not given) [Cyclopentolate hydrochloride]	-0.39
COc1ccccc1OCC(O)COC(N)=O (stereo not given) [Methocarbamol]	-0.492
O=c1[nH]cc(F)c(=O)[nH]1 [5-fluorouracil]	-0.862
CCN(CC)CCNc1ccc(CO)c2sc3ccccc3c(=O)c12 [Hycanthone]	2.68
O=C(O)c1cc(-c2ccc(F)cc2F)ccc1O [Diflunisal]	-0.434
CN(N=O)C(=O)N[C@@H](C=O)[C@@H](O)[C@H](O)[C@H](O)CO [Streptozotocin]	-0.474
Nc1nc2n[nH]nc2c(=O)[nH]1 [Azaguanine-8]	-0.438
CCCC1C(=O)N2C(N(C)C)=Nc3ccc(C)cc3N2C1=O (stereo not given) [Azapropazone]	-0.348
CC(CN(C)C)CN1c2ccccc2Sc2ccccc21 (stereo not given) [Trimeprazine tartrate]	2.12
Cc1cc(-c2ccccc2)nnc1NCCN1CCOCC1 [Minaprine dihydrochloride]	-0.593
